The list is a sample of the results.
aSyn yeast rescue: qHTS of alpha-syn Inhibitors: NCGC Sytravon Library Screen; S. cerevisiae alpha-synuclein toxicity rescue, BacTiter-Glo growth, 24 h; Potency, µM (doses to about 46.1 µM), most hits filed as activators; hit rate 0.02% among 94,000; AID 1347070, 2019; active means well fitted activation curve with a large enough effect
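Growth restoration measured by BacTiter-Glo luminescence after 24 hr at 30 deg C; alpha-synuclein yeast, raffinose-pregrown to mid-log, were added at OD600=0.02 in galactose medium onto pinned compounds.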
Calls only; n = inactive.

SMILES	aSyn yeast rescue
Cc1ccc(O)c(NC(=O)c2ccc(Br)c(S(=O)(=O)N3CCCCC3)c2)c1	n
O=S(=O)(/C(=C/c1ccc(C(F)(F)F)cc1)c1nc2ccccc2[nH]1)c1ccccc1	n
O=C(Nc1ccc2nn(-c3ccccc3)nc2c1)c1ccc(-c2cccc(Cl)c2)o1	n
COc1cc2ccccc2cc1C(=O)N1CCN(c2nc3c(C)cc(C)cc3s2)CC1	n
Cc1cc(C)cc(C(=O)Nc2c(C(=O)Nc3ccccc3F)oc3ccccc23)c1	n
Clc1cccc(N2CCN(c3ncnc4c3nc3n4CCCCC3)CC2)c1	n
COc1ccc(C)cc1NC(=O)N1CCN(c2cc(-c3noc(C)n3)ccc2C)CC1	n
Cn1c(=O)n(C)c2cc(N3CCOCC3)c(NS(=O)(=O)c3ccc(Br)cc3)cc21	n
Cc1nc2nncn2c(N2CCN(c3ccccc3)CC2)c1C	n
CCOC(=O)Cn1c(=O)n(C2CCCCC2)c2nc(-c3ccc(OCC)cc3)nc(C(N)=O)c21	n
CCOc1ccc(CCNC(=O)c2ccc3c(c2)c(C)c(C)n3C)cc1	n
Cc1ccc(-n2c(CCC(=O)O)ccc2-c2cccs2)cc1Cl	n
CC1=C(C(=O)OC2CCCCCC2)C(c2cccc(Cl)c2)CC(=O)N1 (centres undefined)	n
CCc1ccc(C2=C(C)C(N3CCC(C(=O)NCCc4ccco4)CC3)=NS2(=O)=O)cc1	n
CCOC(=O)c1c(S(=O)(=O)N2CCC(C(=O)N3CCN(c4cc(C)ccc4C)CC3)CC2)c(C)n(C)c1C	n

Compound activity from PubChem.
